The source made the active and inactive calls.
Legend:
[1] = system: Human papillomavirus type 1a protein E7 (residues 44-93); assay: HPV1a E7 fragment binders on microarrays, primary screen, biochemical, small-molecule microarray, residues 44-93, 635 nm fluorescence (AID 1108); settings: small-molecule microarray binding, fluorescence 635 nm; higher = more signal;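 also: E7 fragment applied at 1 µg/mL in TBST for 1 h at 4 C; score combines spot fluorescence with its signal to noise ratio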
[2] = modulators of HCV replicon luciferase signal, primary screen, HCV replication inhibitor project, Huh7 cells, luciferase reporter (AID 1109); settings: 48 h, higher = more signal;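 also: huh7 hepatoma cells harbouring a luciferase neomycin HCV replicon reporter; luciferase luminescence as measure of HCV replicon replication; test concentration not given here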
[3] = molecular target: Left-right determination factor 2 (Homo sapiens) (UniProt O00292); assay: LEFTY2 binders on small-molecule microarrays, primary screen, biochemical, small-molecule microarray, 635 nm fluorescence scan (AID 1110); settings: LEFTY2 binding, higher = more signal
Sequence of Left-right determination factor 2 (Homo sapiens) (O00292 whole entry, looked up): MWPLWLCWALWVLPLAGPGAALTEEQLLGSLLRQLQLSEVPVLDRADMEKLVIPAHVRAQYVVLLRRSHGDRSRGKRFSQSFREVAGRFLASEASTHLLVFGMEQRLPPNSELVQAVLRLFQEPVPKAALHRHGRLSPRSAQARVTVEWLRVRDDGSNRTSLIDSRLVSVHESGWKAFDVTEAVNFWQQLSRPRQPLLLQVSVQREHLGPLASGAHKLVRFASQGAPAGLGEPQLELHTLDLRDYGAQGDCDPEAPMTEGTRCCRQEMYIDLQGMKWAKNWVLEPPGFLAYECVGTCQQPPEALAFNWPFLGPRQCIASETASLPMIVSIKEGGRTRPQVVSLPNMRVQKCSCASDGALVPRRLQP

[4] = molecular target: Calmodulin-1 (Homo sapiens) (UniProt P0DP23); assay: CALM1 binders on microarrays, EGTA buffer, profiling panel, biochemical, small-molecule microarray, Cy5-labelled CALM1 (AID 1111); settings: Cy5-CALM1 binding fluorescence, higher = more signal;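 also: labelled calmodulin applied in Tris saline Tween buffer holding calcium plus EGTA and DTT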
[5] = molecular target: Calmodulin-1 (Homo sapiens) (UniProt P0DP23); assay: calcium-bound CALM1 binders on microarrays, profiling panel, artefact control for SMM control-protein annotation, biochemical, small-molecule microarray, Cy5-labelled CALM1, plus calcium (AID 1112); settings: Cy5-CALM1 binding fluorescence, higher = more signal;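 also: score merges spot fluorescence with signal to noise from triplicate slides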
[6] = small-molecule microarray binders of probe aWnt5a, primary screen, biochemical, biotinylated probe, 635/667 nm fluorescence (AID 1113); settings: higher = more signal;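 also: score merges 667 nm fluorescence intensity with signal-to-noise per printed feature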
[7] = small-molecule microarray binders of probe aShh, primary screen, biochemical, biotinylated probe, 635/667 nm fluorescence (AID 1114); settings: higher = more signal;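 also: probe is biotin-labelled aShh protein from a stem cell growth factor screen; measures binding of labelled protein to compounds printed on the slide; score merges feature fluorescence at 667 nm with signal-to-noise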
[8] = small-molecule microarray binders of probe aNog, primary screen, biochemical, biotinylated probe, 635/667 nm fluorescence (AID 1115); settings: higher = more signal;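 also: probe is biotinylated aNog protein used at 0.15 µg/mL for 1 h at 4 C; z-score combines 667 nm fluorescence of each spot with its signal to noise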
[9] = molecular target: Torsin-1A-interacting protein 1 (Homo sapiens) (UniProt Q5JTV8); assay: LAP1 binders from COS7 cell lysate, primary screen, small-molecule microarray, 635/667 nm fluorescence (AID 1116); settings: COS7-hLAP1 lysate binding, 635 nm fluorescence, higher = more signal
Sequence of Torsin-1A-interacting protein 1 (Homo sapiens) (Q5JTV8 whole entry, looked up): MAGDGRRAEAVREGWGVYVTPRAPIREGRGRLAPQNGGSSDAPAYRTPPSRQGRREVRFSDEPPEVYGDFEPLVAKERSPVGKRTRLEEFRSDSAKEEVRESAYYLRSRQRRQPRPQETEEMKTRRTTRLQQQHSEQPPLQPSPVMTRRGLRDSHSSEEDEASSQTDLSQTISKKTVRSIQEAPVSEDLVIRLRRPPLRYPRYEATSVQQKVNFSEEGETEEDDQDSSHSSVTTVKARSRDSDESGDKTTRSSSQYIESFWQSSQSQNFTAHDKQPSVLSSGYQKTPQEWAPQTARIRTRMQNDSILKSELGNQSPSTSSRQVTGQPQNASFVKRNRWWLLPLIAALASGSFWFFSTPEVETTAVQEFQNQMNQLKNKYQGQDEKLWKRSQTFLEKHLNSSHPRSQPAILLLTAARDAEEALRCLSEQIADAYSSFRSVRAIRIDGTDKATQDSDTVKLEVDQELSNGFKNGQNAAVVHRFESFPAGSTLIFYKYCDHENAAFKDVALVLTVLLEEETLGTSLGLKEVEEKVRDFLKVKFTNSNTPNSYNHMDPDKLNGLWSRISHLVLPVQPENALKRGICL

[10] = molecular target: Alpha-bungarotoxin (Bungarus multicinctus) (UniProt P60615); assay: alpha-bungarotoxin binders on microarray, profiling panel, artefact control for SMM control protein annotation, biochemical, small-molecule microarray, Alexa647 label, 635/667 nm fluorescence (AID 1117); settings: alpha-BTX-A647 binding fluorescence, higher = more signal
Sequence of Alpha-bungarotoxin (Bungarus multicinctus) (P60615 whole entry, looked up): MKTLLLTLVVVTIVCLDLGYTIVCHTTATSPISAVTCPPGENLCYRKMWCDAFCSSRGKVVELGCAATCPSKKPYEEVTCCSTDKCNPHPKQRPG

Albumin (Bos taurus) = Albumin (Bos taurus) (UniProt P02769); assay: bovine serum albumin binders on microarray, profiling panel, artefact control for SMM control protein annotation, biochemical, small-molecule microarray, Alexa647 label, 635/667 nm fluorescence (AID 1118); settings: BSA-A647 binding, fluorescence 635 nm, higher = more signal;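 also: score merges 667 nm emission intensity and signal-to-noise per printed compound spot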
Sequence of Albumin (Bos taurus) (P02769 whole entry, looked up): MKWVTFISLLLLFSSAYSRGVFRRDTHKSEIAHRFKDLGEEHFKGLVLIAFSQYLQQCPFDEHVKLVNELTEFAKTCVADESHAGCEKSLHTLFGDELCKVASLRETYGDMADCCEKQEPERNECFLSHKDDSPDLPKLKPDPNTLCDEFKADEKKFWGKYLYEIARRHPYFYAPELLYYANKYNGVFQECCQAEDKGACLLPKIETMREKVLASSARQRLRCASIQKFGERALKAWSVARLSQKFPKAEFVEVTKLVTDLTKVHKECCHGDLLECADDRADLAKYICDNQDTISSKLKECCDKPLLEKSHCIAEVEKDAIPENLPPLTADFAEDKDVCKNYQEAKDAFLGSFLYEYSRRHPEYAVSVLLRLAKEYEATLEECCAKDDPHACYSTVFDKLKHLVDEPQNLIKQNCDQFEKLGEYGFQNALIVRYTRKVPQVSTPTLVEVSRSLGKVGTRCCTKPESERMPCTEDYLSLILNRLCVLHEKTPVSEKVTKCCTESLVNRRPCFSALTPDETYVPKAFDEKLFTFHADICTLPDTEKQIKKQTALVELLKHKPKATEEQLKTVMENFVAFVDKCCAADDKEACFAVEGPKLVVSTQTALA

[11] = small-molecule microarray binders of probe aXIP, primary screen, biochemical, NeuroSMM set, 635/667 nm fluorescence (AID 1119); settings: higher = more signal, called active from +8 up or from −8 down;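 also: probe is the protein aXip251-270 applied at 1 µg/mL to compound-printed slides; binding of probe to printed compounds measured as 667 nm fluorescence plus signal to noise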
[12] = small-molecule binders of probe aNOTCH3, primary screen, biochemical, small-molecule microarray, 635/667 nm fluorescence (AID 1120); settings: higher = more signal;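 also: probe is a biotin-tagged antibody raised against NOTCH3 rather than NOTCH3 protein; score merges spot fluorescence near 667 nm with spot signal to noise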
[13] = small-molecule binders of probe aNOTCH2, primary screen, biochemical, small-molecule microarray, 635/667 nm fluorescence (AID 1121); settings: higher = more signal;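 also: score merges feature fluorescence read at 667 nm with its signal to noise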
[14] = molecular target: Carbonic anhydrase 2 (Homo sapiens) (UniProt P00918); assay: CAII small-molecule binders, profiling panel, biochemical, small-molecule microarray, Alexa647-labelled CAII (AID 1122); settings: CAII-A647 binding fluorescence, higher = more signal
[15] = COS7 lysate on small-molecule microarray, probe aHis, 635 nm (AID 1123); settings: COS7 cell lysate, fluorescence, higher = more signal;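 also: z-score combines 667nm fluorescence intensity with signal-to-noise per printed compound spot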
[16] = compound binding in COS7 lysate, probe aLAP1, primary screen, cell lysate, small-molecule microarray (AID 1124); settings: probe aLAP1, fluorescence, higher = more signal;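 also: lysate comes from COS7 cells expressing LAP1 and is applied at 0.3 µg/mL; score merges spot fluorescence near 667 nm with signal-to-noise over triplicate slides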
Sam68 (KHDRBS1) = assay: Sam68 small-molecule binders, primary screen, biochemical, small-molecule microarray, 635 nm fluorescence (AID 1125); settings: small-molecule microarray binding, higher = more signal;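 also: score merges 667 nm channel intensity with signal to noise over triplicate slides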
[17] = system: Chordin-like protein 2 (CHRDL2); assay: CHRDL2 small-molecule binders, primary screen, biochemical, small-molecule microarray, 635 nm fluorescence (AID 1126); settings: small-molecule microarray binding, fluorescence 635 nm; higher = more signal;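 also: printed compound slides probed with Chrdl2 protein at 4 µg/mL for 1 h at 4 C; score merges 667 nm emission intensity with signal to noise over three replicate slides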
[18] = molecular target: Concanavalin-A (Canavalia ensiformis) (UniProt P02866); assay: ConA small-molecule binders, primary screen, artefact control for SMM control protein annotation, biochemical, small-molecule microarray, Alexa647 label, 635 nm (AID 1127); settings: ConA-A647 binding fluorescence, higher = more signal;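 also: z combines 667 nm emission intensity with signal-to-noise across three replicate slides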
Sequence of Concanavalin-A (Canavalia ensiformis) (P02866 whole entry, looked up): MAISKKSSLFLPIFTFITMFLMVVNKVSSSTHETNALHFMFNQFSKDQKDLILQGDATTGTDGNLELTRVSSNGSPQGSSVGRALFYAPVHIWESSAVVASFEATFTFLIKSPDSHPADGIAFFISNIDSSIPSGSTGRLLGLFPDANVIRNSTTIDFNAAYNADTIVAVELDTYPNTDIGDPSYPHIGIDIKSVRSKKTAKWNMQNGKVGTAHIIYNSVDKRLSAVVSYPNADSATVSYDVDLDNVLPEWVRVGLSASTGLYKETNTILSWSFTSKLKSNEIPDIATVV

| SMILES | composite z-score [1] | z-score [2] | composite z-score [3] | composite z-score [4] | composite z-score [5] | composite z-score [6] | composite z-score [7] | composite z-score [8] | composite z-score [9] | composite z-score [10] | composite z-score (Albumin (Bos taurus)) | composite Z-score [11] | composite z-score [12] | composite z-score [13] | composite z-score [14] | composite z-score [15] | composite z-score [16] | composite z-score (Sam68 (KHDRBS1)) | composite z-score [17] | composite z-score [18] |
| --- | --- | --- | --- | --- | --- | --- | --- | --- | --- | --- | --- | --- | --- | --- | --- | --- | --- | --- | --- | --- |
| C=CCOC(=O)[C@H]1[C@@H]2C(=O)O[C@@H](c3ccccc3)[C@@H](c3ccccc3)N2[C@@H](c2ccc(OCCOC(=O)[C@H]3C[C@H]4C(=O)N[C@@H](CCCCNC(C)=O)C(=O)N4[C@H]3c3cccc(OCCO)c3)cc2)[C@]12C(=O)Nc1ccc(I)cc12 | 1.42 | -1.21 | 0.801 | -0.0021 | -0.451 | 0.0825 | -0.705 | -0.632 | 0.339 | 0.975 | -0.371 | 1.97 (inactive) | -0.366 | -0.354 | 0.605 | 1.47 | 0.353 | 1.25 | 0.736 | 1.12 |
| CC(=O)NCCCC[C@@H]1NC(=O)[C@H]2C[C@@H](C(=O)NCCCCCNC(=O)CS)[C@@H](c3cccc(OCCO)c3)N2C1=O | 0.0676 | 0.217 | 0.0794 | 0.232 | 0.202 | -0.157 | -0.147 | -0.158 | 0.868 | 0.389 | 0.419 | 1.98 (inactive) | -0.27 | -0.173 | 0.364 | 2.34 | -0.178 | 0.742 | 0.715 | 0.493 |
| C=C(C)[C@@H]1CC=C(C(O)C2C=CC3C(=O)N(c4ccccc4)C(=O)C3N2Nc2ccc(C#N)cc2)CC1 (stereo not given in full) | 1.47 | -0.768 | 0.0506 | 1.75 | 0.424 | -0.0431 | 0.0469 | 1.5 | -0.243 | 1.92 | 0.971 | 0.0421 (inactive) | 0.217 | 0.0963 | 0.643 | 2.46 | 0.429 | 1.31 | 0.355 | 1.16 |
| CC(C)N1CC=CC23O[C@@H]4/C=C\CCCOC(=O)C4[C@H]2C(=O)N(CCCCCCO)[C@@H]3C1=O (stereo not given in full) | 0.509 | -0.276 | -1.46 | -0.954 | -0.488 | -0.0643 | -0.346 | 0.345 | 0.881 | -1.5 | -0.616 | 0.379 (inactive) | -0.277 | -0.0895 | 0.938 | 1.28 | 1.14 | 0.223 | -1.26 | -1.02 |
| Cc1ccc(F)cc1S(=O)(=O)N[C@@H]1CCN(Cc2cccc3[nH]ccc23)C1 | -0.0347 | -1.57 | 0.682 | -0.517 | -1.03 | -0.0685 | -0.153 | -0.492 | 0.852 | 0.111 | -0.864 | -1.15 (inactive) | 0.0749 | -0.154 | 0.708 | -0.339 | 0.136 | 0.289 | 1.23 | 0.249 |
| CCCCC(=O)N(CCN1CCOCC1)[C@@H]1CC(C(=O)NCCO)=C[C@H](Oc2c(I)cc(CO)cc2OC)[C@H]1O | 0.33 | 0.282 | 0.653 | -0.282 | -0.598 | -0.19 | -0.358 | -0.31 | -0.0458 | 0.354 | -0.365 | -0.18 (inactive) | -0.163 | -0.185 | -0.142 | -0.463 | -0.265 | 0.593 | 0.459 | 0.331 |
| CC(=O)NCCCC[C@@H]1NC(=O)[C@@H]2C[C@H](C(=O)NCCCCCCN)[C@H](c3cccc(OCCO)c3)N2C1=O | 0.601 | -0.69 | -0.535 | 1.47 | 1.35 | -0.0519 | -0.0066 | -0.153 | 1.79 | 2.15 | 0.851 | 0.801 (inactive) | -0.0682 | -0.149 | 0.779 | 1.72 | 1.89 | 1.12 | -0.878 | 1.12 |
| CO[C@H]1O[C@H](CO)[C@@H](OC(=O)Nc2ccc(C#N)cc2)[C@@H]2OC(=O)[C@H](Cc3cccc(Br)c3)C/C=C/C[C@@H](Cc3cccc(Br)c3)C(=O)O[C@@H]12 | 1.02 | -3.4 | 0.721 | 0.211 | -0.121 | -0.104 | 0.326 | 0.886 | 0.318 | 0.764 | 0.348 | 0.656 (inactive) | 0.0935 | -0.0711 | 0.26 | 0.913 | 0.23 | 0.697 | 0.116 | 0.384 |
| O=C1C[C@@](C(=O)NCc2ccccc2)(c2ccc([N+](=O)[O-])cc2)[C@@H](c2ccc(CO)cc2I)N1CC12CC3CC(CC(C3)C1)C2 | 1.39 | -3.32 | 0.591 | 0.387 | 0.0818 | -0.0529 | -0.152 | -0.131 | 0.903 | 1.02 | 0.59 | -0.0102 (inactive) | -0.223 | -0.14 | 0.721 | 2.25 | 0.0884 | 1.21 | 0.542 | 0.999 |
| CCN(CC)c1ccc(N2CC=CC34O[C@@H]5C=CCCOC(=O)C5[C@H]3C(=O)N(CCO)[C@@H]4C2=O)cc1 (stereo not given in full) | -0.595 | -0.362 | -1.37 | -0.547 | -0.183 | -0.214 | -0.26 | 2.13 | -1.01 | 0.253 | 0.0715 | -0.296 (inactive) | -0.341 | -0.158 | 0.898 | -0.724 | 0.624 | -0.661 | -0.414 | -2.06 |

— PubChem BioAssay
